Source: PubChem (several laboratories)
In the library only some 2.3% were active in any assay of this set; here they are far more common.
Mcl1-Noxa inh: Mcl-1/Noxa binding inhibitors, primary screen, biochemical, TR-FRET, 1536-well | Induced myeloid leukemia cell differentiation protein Mcl-1 (Homo sapiens), Q07820 | TR-FRET Mcl-1/Noxa peptide binding, 2 h | inhibition, % at 21.7 µM | 220,000 compounds, 1.5% hits;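 active = compounds that cut the protein-peptide binding signal by more than 50% relative to plate controls in a single-dose test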;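 note: His-tagged Mcl-1 with rhodamine Noxa BH3 peptide and terbium anti-His antibody; 0% = Mcl-1 plus Noxa peptide wells and 100% = peptide-only wells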
MCL1 BIM primary: inhibitors of MCL1 binding to BIM-BH3, primary screen, biochemical, fluorescence polarization. inhibition, % at 10.9 µM. AID 2057, 2009. GST-MCL1 / FITC-Bim-BH3 fluorescence polarization. Induced myeloid leukemia cell differentiation protein Mcl-1 (Homo sapiens), Q07820. 320,000 compounds, 0.68% hits;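 active = inhibition above the mean inhibition of all tested compounds plus 3 SD, set per campaign, cut at about 40% in these data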;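 note: 0% = DMSO wells and 100% = unlabeled Bim-BH3 peptide control; higher means more loss of mP so more displacement of Bim peptide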
Mcl1 Bid PPI: Mcl-1/Bid binding inhibitors, primary screen, biochemical, TR-FRET, 1536-well; 220,000 compounds, 0.97% hits; TR-FRET Mcl-1/Bid-Dy647 peptide binding; Induced myeloid leukemia cell differentiation protein Mcl-1 (Homo sapiens), Q07820; inhibition, % at 21.7 µM;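 active = compounds that cut the binding signal by more than half at the single screening dose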;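 note: His-tagged Mcl-1 with europium anti-His antibody binding Bid BH3 peptide; 0% = Mcl-1 plus peptide wells and 100% = peptide-only wells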
GLD-1 RNA inh: GLD-1/TGE RNA complex disruptors, primary screen, biochemical, fluorescence polarization; inhibition, % at 5.96 µM; purified GLD-1 + fluorescein TGE RNA; 320,000 compounds, 0.44% hits; AID 2280, 2010;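 active = percent inhibition above a per-plate cutoff, the plate mean of test compounds plus 3 SD, cut at about 30% in these data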;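 note: 0% = DMSO wells with GLD-1 and probe and 100% = wells lacking GLD-1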
Target sequence (Q17339 whole entry, looked up): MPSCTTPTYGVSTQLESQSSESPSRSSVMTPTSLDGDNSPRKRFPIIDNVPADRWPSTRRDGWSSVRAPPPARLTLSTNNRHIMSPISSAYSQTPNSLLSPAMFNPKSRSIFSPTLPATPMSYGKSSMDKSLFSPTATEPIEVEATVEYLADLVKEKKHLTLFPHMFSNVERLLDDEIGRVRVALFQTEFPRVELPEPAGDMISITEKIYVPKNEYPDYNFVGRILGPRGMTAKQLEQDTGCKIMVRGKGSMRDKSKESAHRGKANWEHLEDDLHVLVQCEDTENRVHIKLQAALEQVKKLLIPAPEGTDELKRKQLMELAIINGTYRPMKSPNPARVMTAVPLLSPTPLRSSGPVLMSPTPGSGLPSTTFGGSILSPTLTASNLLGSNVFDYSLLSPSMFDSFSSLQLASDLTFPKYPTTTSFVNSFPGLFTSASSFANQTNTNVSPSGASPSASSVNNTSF
Bim-Mcl-1: inhibitors of Bim peptide binding to Mcl-1, primary screen, biochemical, bead-based flow cytometry, multiplex; AID 1009, 2008; Bim peptide-Mcl-1 binding; Induced myeloid leukemia cell differentiation protein Mcl-1 (Homo sapiens), Q07820; inhibition, % at 10 µM; 190,000 compounds, 0.1% hits; in the data active = inhibition above about 40%;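 note: 0% = no compound tracer wells and 100% = peptide blocker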
Bcl-xL primary: inhibitors of human Bcl-xL, primary screen, biochemical, fluorescence polarization, HTS | Bcl-2-like protein 1 (Homo sapiens), Q07817 | GST-Bcl-xL / FITC-Bim BH3 peptide fluorescence polarization | inhibition, % at 10.9 µM | 320,000 compounds, 0.7% hits;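 active = inhibition above the mean of all tested compounds plus 3 SD, cutoff set per campaign, cut at about 30% in these data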;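 note: 0% = DMSO wells and 100% = unlabeled Bim-BH3 peptide competitor; inhibitors lower millipolarization by displacing the labeled peptide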
Target sequence (Q07817 whole entry, looked up): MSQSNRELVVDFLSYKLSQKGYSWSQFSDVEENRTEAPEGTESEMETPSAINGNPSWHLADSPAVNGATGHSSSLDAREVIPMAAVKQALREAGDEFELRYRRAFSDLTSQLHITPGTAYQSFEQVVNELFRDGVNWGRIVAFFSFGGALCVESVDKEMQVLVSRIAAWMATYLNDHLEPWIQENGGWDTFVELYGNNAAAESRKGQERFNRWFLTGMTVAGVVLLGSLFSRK
Starred values were filed as active, the others as inactive.

How did O=C(CN1C(=O)/C(=C2\SC(=S)N(C3CCS(=O)(=O)C3)C2=O)c2ccccc21)Nc1ccccc1 (stereo not drawn) do in these assays?
Mcl1-Noxa inh: 121*; MCL1 BIM primary: 11; Mcl1 Bid PPI: 99*; GLD-1 RNA inh: -2; Bim-Mcl-1: -3; Bcl-xL primary: 21

Results for COc1ccc(N2Nc3n[nH]c(N)c3N2)cc1 ?
Mcl1-Noxa inh: 56*; MCL1 BIM primary: 9; Mcl1 Bid PPI: -6; GLD-1 RNA inh: 7; Bim-Mcl-1: 2; Bcl-xL primary: 6

How did COc1cccc(CN(C)C(=O)c2cc(-c3cccs3)nc3ccccc23)c1 do in these assays?
MCL1 BIM primary: 4; GLD-1 RNA inh: 3; Bcl-xL primary: 4

What do the screens show for `CCn1c(SCC(=O)NC2CCCC2)nnc1C(C)C`?
MCL1 BIM primary: 12; GLD-1 RNA inh: -1; Bcl-xL primary: 4

What do the screens show for `COC(=O)c1ccccc1S(=O)(=O)N1CCn2cccc2C1C` (stereo not drawn)?
Mcl1-Noxa inh: 22; MCL1 BIM primary: 15; Mcl1 Bid PPI: 69*; GLD-1 RNA inh: 10; Bim-Mcl-1: 6; Bcl-xL primary: 19

How did CCOC(=O)C1=C(O)/C(=C\c2ccc(CNS(=O)(=O)c3ccc(Br)cc3)o2)N=C1C do in these assays?
Mcl1-Noxa inh: 57*; MCL1 BIM primary: 37; Mcl1 Bid PPI: -65; GLD-1 RNA inh: 12; Bim-Mcl-1: -1; Bcl-xL primary: 28

What do the screens show for `CN1C(=O)/C(=C/c2cn(CC(=O)N3CCCCC3)c3ccccc23)c2ccccc21`?
Mcl1-Noxa inh: 97*; MCL1 BIM primary: -10; Mcl1 Bid PPI: -23; GLD-1 RNA inh: 6; Bim-Mcl-1: -3; Bcl-xL primary: -2

Results for CN1CCc2c(sc(NC(=O)c3ccc(S(=O)(=O)N4CCc5ccccc54)cc3)c2C(N)=O)C1 ?
Mcl1-Noxa inh: 52*; MCL1 BIM primary: -27; Mcl1 Bid PPI: 28; GLD-1 RNA inh: -23; Bcl-xL primary: -11

Results for CC1CCCN(C(=O)c2ccc(S(=O)(=O)Nc3ccccc3Cl)cc2)C1 (stereo not drawn) ?
MCL1 BIM primary: 1; GLD-1 RNA inh: 1; Bcl-xL primary: 36*

How did Cc1ccc2c(c1)c(C1=NC(=S)NC1=O)c(O)n2C do in these assays?
Mcl1-Noxa inh: 55*; MCL1 BIM primary: 2; Mcl1 Bid PPI: 26; GLD-1 RNA inh: -6; Bim-Mcl-1: 0; Bcl-xL primary: 8

How did NC1=NC2(CCCCC2)n2c(nc3ccccc32)N1 do in these assays?
Mcl1-Noxa inh: -8; MCL1 BIM primary: 8; Mcl1 Bid PPI: -9; GLD-1 RNA inh: 10; Bim-Mcl-1: -5; Bcl-xL primary: 0

What do the screens show for `N=C1/C(=C/c2ccc(OC(=O)c3ccco3)cc2)C(=O)N=C2SC=CN12`?
Mcl1-Noxa inh: 46; MCL1 BIM primary: -5; Mcl1 Bid PPI: 10; GLD-1 RNA inh: -1; Bim-Mcl-1: -4; Bcl-xL primary: 0

What do the screens show for `COc1ccc([C@H]2CC(=O)C=C(/C=C/Cc3ccccc3)C2)cc1`?
MCL1 BIM primary: -6; GLD-1 RNA inh: -1; Bcl-xL primary: 0

What do the screens show for `O=S(=O)(Nc1ccc(N=Nc2ccccc2)cc1)c1ccccc1`?
Mcl1-Noxa inh: -11; MCL1 BIM primary: 4; Mcl1 Bid PPI: 12; GLD-1 RNA inh: -1; Bim-Mcl-1: -3; Bcl-xL primary: 4

Results for COc1cc(CC2COC(c3ccc(O)c(OC)c3)C2COC(C)=O)ccc1O (stereo not drawn) ?
Mcl1-Noxa inh: 70*; MCL1 BIM primary: 24; Mcl1 Bid PPI: -72; GLD-1 RNA inh: 6; Bcl-xL primary: 3

How did COc1ccc(S(=O)(=O)N2CCC(C(=O)Oc3ccc(C)cc3)CC2)cc1OC do in these assays?
MCL1 BIM primary: 0; GLD-1 RNA inh: 2; Bcl-xL primary: 2

What do the screens show for `Cc1cc(O)c(C=O)c2c1C(=O)Oc1c(CO)c(O)c3c(c1O2)C(O)OC3=O` (stereo not drawn)?
Mcl1-Noxa inh: 53*; MCL1 BIM primary: 103*; Mcl1 Bid PPI: 40; GLD-1 RNA inh: 14; Bim-Mcl-1: 1; Bcl-xL primary: 48*

Results for COc1ccc(C(=O)Nc2ccc3c(c2)C(=O)c2ccccc2C3=O)cc1OC ?
Mcl1-Noxa inh: 68*; MCL1 BIM primary: 8; Mcl1 Bid PPI: 85*; GLD-1 RNA inh: 5; Bim-Mcl-1: 0; Bcl-xL primary: 8

Results for NS(=O)(=O)c1ccc(C(=O)Nc2ccc(-c3nc4cccnc4s3)cc2)cc1 ?
Mcl1-Noxa inh: 49; MCL1 BIM primary: 1; Mcl1 Bid PPI: 52*; GLD-1 RNA inh: 1; Bcl-xL primary: 5

How did COc1ccc(N(CC(=O)Nc2c(C)n(C)n(-c3ccccc3)c2=O)S(=O)(=O)c2ccc(C)cc2)cc1OC do in these assays?
MCL1 BIM primary: -5; GLD-1 RNA inh: 6; Bcl-xL primary: 3

Results for c1ccc(-c2nc(-c3ccco3)n3ccccc23)cc1 ?
Mcl1-Noxa inh: 25; MCL1 BIM primary: 45*; Mcl1 Bid PPI: -1; GLD-1 RNA inh: 21; Bim-Mcl-1: 4; Bcl-xL primary: 65*

How did CCOC(=O)C1CCN(C(=O)c2cc3cc(C)ccc3[nH]2)CC1 do in these assays?
MCL1 BIM primary: 0; GLD-1 RNA inh: -3; Bcl-xL primary: 2

Results for O=C(COC(=O)CNC(=O)c1ccccc1)Nc1ccc(Cl)cn1 ?
GLD-1 RNA inh: 0

What do the screens show for `CN(C)S(=O)(=O)c1cccc(N=c2scc(-c3ccc4c(c3)NC(=O)CO4)n2CC2CCCO2)c1` (stereo not drawn)?
Mcl1-Noxa inh: -3; MCL1 BIM primary: 3; Mcl1 Bid PPI: 74*; GLD-1 RNA inh: 2; Bim-Mcl-1: -1; Bcl-xL primary: 8

What do the screens show for `CCC1(CC)NC(=O)N(CC(=O)Nc2sc3c(c2C(N)=O)CCC3)C1=O`?
Mcl1-Noxa inh: 73*; MCL1 BIM primary: 17; Mcl1 Bid PPI: -17; GLD-1 RNA inh: -4; Bim-Mcl-1: 0; Bcl-xL primary: 10

How did CCOc1ccccc1NC(=O)CN(C)S(=O)(=O)c1cccc2nsnc12 do in these assays?
Mcl1-Noxa inh: 8; MCL1 BIM primary: 6; Mcl1 Bid PPI: 88*; GLD-1 RNA inh: -1; Bim-Mcl-1: 3; Bcl-xL primary: 5

What do the screens show for `COc1ccc(-c2nn(-c3ccccc3)cc2C(=O)NC(=S)Nc2cc(Cl)ccc2Cl)cc1`?
Mcl1-Noxa inh: 3; MCL1 BIM primary: 3; Mcl1 Bid PPI: -76; GLD-1 RNA inh: 3; Bcl-xL primary: 3

What do the screens show for `Cc1c(NC(=O)Nc2ccc(F)cc2F)c(=O)n(-c2ccccc2)n1C`?
MCL1 BIM primary: 5; GLD-1 RNA inh: -2; Bcl-xL primary: 8
